Compounds with a hit are over-represented: about 7.2% of the library has one in this group of screens.
FMDV inh: foot and mouth disease virus antiviral activity | Potency, µM (titrated, usually from 57.9 µM), for inactives: at the highest dose activity change, negative = inhibition, hits mostly inhibitors | AID 1159524 | hit rate 1.2% among 410,000 | FMDV antiviral cell-based qHTS; calls by dose curve; tested in HEK293T cells; further: read-out not given here; nearly all actives have a fitted effect of over 45% in size
MARV entry inh: blocks Marburg virus binding to or entry into cells | Potency, µM (doses to about 37.8 µM), without a hit: top-dose activity change, negative = inhibition, usual class: inhibitors | Marburg virus pseudotyped entry inhibition, cell reporter | hit rate 1.8% among 300,000; calls by dose curve; tested in HEK293 cells
HCV inh: blocks hepatitis C virus; Huh7.5.1 HCVcc-Cre infection, luciferase reporter, 44 h; Potency, µM (titrated, usually from 41.8 µM), for the others: at the top dose activity change, negative = inhibition, most hits filed as inhibitors; hit rate 3.4% among 340,000
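Reporter virus HCVcc-Cre (~0.5 moi) infects cells exposed to compound; seeding density 1,000 cells/well with 4 h settling beforehand. Luminescence, 15 sec read, taken 44 h post-infection following a 15 min RT substrate incubation.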
Sm TGR inh: inhibitors of Schistosoma mansoni thioredoxin glutathione reductase; AID 485364; hit rate 3% among 360,000; Potency, µM (titrated, usually from 114 µM), for inactives: at the highest dose activity change, negative = inhibition, most hits filed as inhibitors; purified TGR, DTNB reduction, TNB absorbance 405 nm; Q962Y6; further: nearly all actives have a fitted effect of over 60% in size
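TGR 20 nM + NADPH 100 uM (dispensed conc.), cpd preinc 15 min RT; start with NADPH (500 uM addition) then DTNB (15 mM addition). Kinetic TNB absorbance, 405 nm filter. Four-parameter Hill fit across titration.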
RE007 growth inh: less growth of the S. pombe RE007 Vpr strain. S. pombe RE007 Vpr strain, BacTiter-Glo ATP luminescence, 24 h. Potency, µM (series often up to 92.2 µM), inactives show at the top dose activity change, negative = less growth, most hits filed as inhibitors. hit rate 0.21% among 360,000; active means well fitted falling curve with a large enough effect; inconclusive means small, poorly fitted or top-dose-only effect; inactive means no such curve, though single readings can be large or run the other way; further: nearly all actives have a fitted effect of over 50% in size
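Fission yeast strain RE007, carrying one chromosomally integrated HIV-1 vpr copy, was seeded at OD 0.01 in PMG+AL medium with 23 nL pinned compound. After 24 h at 30 °C and 99% humidity, viability was read by BacTiter-Glo luminescence.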
Lassa entry inh: blocks Lassa virus binding to or entry into cells; Potency, µM (top dose mostly 37.9 µM), for the others: at the highest dose activity change, negative = inhibition, actives largely listed as inhibitors; hit rate 1.2% among 300,000; Lassa virus pseudotype entry inhibition, cell reporter; calls by dose curve; tested in HEK293 cells; further: nearly all actives have a fitted effect of over 50% in size
Starred values were filed as active, the others as inactive; ? = inconclusive; . = no result shown; ! = not confirmed by another sample; [ ] = dose if it differs, or a comment. Unless noted, the call rests on the fitted dose curve; in most records, active means well fitted curve in the direction sought with a large enough effect; inconclusive means small, poorly fitted or top-dose-only effect, or another doubt; inactive means no such curve, though single readings can be large; an effect the other way counts as inactive or inconclusive. On the % scale 0 is the no-effect control and ±100 the full control effect; potency means the concentration at half of the fitted maximal effect.

SMILES | FMDV inh | MARV entry inh | HCV inh | Sm TGR inh | RE007 growth inh | Lassa entry inh
CC(=O)N(c1ccccc1C)C1CCCC1 | -9% | -2% | 32% | -1% | -14% | 3%
CCOC(=O)c1cc2c(=O)n3ccccc3nc2n(CC2CCCO2)c1=NC(=O)c1ccc(C)cc1 (stereo unspecified) | 3% | 24%[46.1 µM] | . | -18% | . | 13%[46.1 µM]
Cc1ccc2cc(CNCc3cccc4ccccc34)c(N3CCC(O)CC3)nc2c1 | -4% | . | . | . | . | .
COc1ccc(/C=N/NC(=O)c2ccccc2)cc1CN1CCN(c2ccc(F)cc2)CC1 | -2% | -4% | -23% | -27% | -11% | 1%
CCN1C(=O)[C@@H]2[C@H]3[C@H](O)[C@H](O)CC(=NOCC[C@@H]4C=C[C@H](OC(C)=O)[C@@H](COC(C)=O)O4)[C@@H]3CC[C@H]2C1=O | . | -15%[14.2 µM] | . | . | . | .
O=C1c2cccc3c([N+](=O)[O-])ccc(c23)C(=O)N1c1ccc(Cl)cn1 | 25µM* | ? | 10µM* | 14µM* | ? | ?
Cc1ccc(OCC(=O)Nc2ccccc2C(=O)OCc2cc(=O)n3nc(C4CC4)sc3n2)cc1 | ? | . | . | -3% | . | 9%[46.1 µM]
Cc1cc(NC(=O)COC(=O)c2ccccc2S(=O)(=O)N(C)c2ccccc2)no1 | ? | ? | -12% | 10% | 7% | 2.5µM*
Cc1ccc(OCC(O)CNC2CCCC2)c(C)c1 (stereo unspecified) | 1% | . | -27% | -8% | -11% | .
CCS(=O)(=O)N1N=C(c2cccc(NS(C)(=O)=O)c2)CC1c1ccccc1 (stereo unspecified) | 12% | ? | -3% | -23% | -13% | ?
CC(C)CC(NC(=O)OCc1ccccc1)C(=O)NC(Cc1ccccc1)C(=O)CCl (stereo unspecified) | 25µM* | ? | ? | . | -5% | ?
Cc1cc(C)n2cc(CSc3nnc(-c4ccccc4)c(-c4ccccc4)n3)nc2n1 | 28µM* | . | 6% | . | 0% | .
N#Cc1ccccc1NC(=O)c1ccccc1OCC(=O)Nc1ccc2c(c1)oc1ccccc12 | . | ? | -17% | . | 3% | 6%
Cc1ccc(N(CC(=O)Nc2ccc(C)c(Cl)c2)S(=O)(=O)c2cccs2)cc1 | -24% | 28%[46.1 µM] | . | 8% | . | -18%[46.1 µM]
COc1ccc(OC)c(S(=O)(=O)N2CCN(c3ccccn3)CC2)c1 | . | -10% | 0% | 9% | 3% | 2%
CN1CCN(c2ncc3nc(-c4cccs4)c(=O)n(Cc4ccc(F)cc4)c3n2)CC1 | -18% | . | . | . | . | .
COc1ccc(C2=NN(C(=O)COC(=O)c3ccc(S(C)(=O)=O)c([N+](=O)[O-])c3)C(c3ccco3)C2)cc1 (stereo unspecified) | 25µM* | ? | ? | . | 4% | ?
COc1ccc2oc(=O)c(-c3csc(Nc4ccc(O)cc4)n3)cc2c1 | ? | ? | 11µM* | -7% | 0% | 10µM*
Cc1ccc(C(=O)NCC(c2ccc(Cl)cc2)N2CCCCC2)cc1 (stereo unspecified) | -20% | ? | . | 6% | . | -1%[46.1 µM]
COc1cccc(NC(=O)C(=O)NCC2CCCN2S(=O)(=O)c2ccccc2)c1 (stereo unspecified) | 28% | ? | 11µM* | -9% | -1% | ?
CCOC(=O)c1sc2ccccc2c1S(=O)(=O)Nc1ccc(N(C)C)cc1 | 0% | . | . | 6% | . | -12%[46.1 µM]
O=C(NCc1ccccn1)c1cc(S(=O)(=O)N2CCN(c3ccccc3)CC2)ccc1Cl | -15% | -22% | ? | 0% | -22% | 26%
COCCN1CCn2c(nc3cc(NC(C)=O)ccc32)C1 | 10% | . | 15% | 14µM* | -14% | .
Cc1csc(NC(=O)C2CC(=O)N(Cc3ccco3)C2)n1 (stereo unspecified) | 12% | 3% | 5% | 45µM* | -3% | 14%
COc1cc(CN(C)CC2CCCN(CCc3ccc(F)cc3)C2)c(Cl)cc1O (stereo unspecified) | -3% | . | ? | -24% | 6% | .
SMILES | FMDV inh | MARV entry inh | HCV inh | Sm TGR inh | RE007 growth inh | Lassa entry inh
Cc1cccc(CN2C(=O)/C(=C\c3ccc(C(=O)NCCCN4CCN(C)CC4)cc3)Oc3ccccc32)c1 | . | . | . | -4% | . | .
C=CCn1c(O)c(C(CC)=Nc2ccc(N(C)C)cc2)c(=O)[nH]c1=O | ? | -24%[14.2 µM] | ? | 32µM* | 8% | ?
CC(=O)Nc1cccc(C(=O)/C=C/c2ccc(N(C)C)cc2)c1 | 26% | 4% | 7% | -10% | 18% | -10%
CCCCn1nc2cc(C(=O)NCc3ccc(C(F)(F)F)cc3C(F)(F)F)ccc2c1OCC | -20% | -7% | ? | 1% | 1% | .
Cc1cccc(N(C)C(CNS(=O)(=O)c2ccccc2)c2ccccc2)c1 (stereo unspecified) | 28% | ? | . | 1% | . | -21%[46.1 µM]
O=C1Nc2cc(C(=O)NCCN3CCCCCC3)ccc2S/C1=C\c1ccccc1 | -21% | . | 14µM* | -23% | 5% | .
Cc1ccc(-c2nnc(Nc3ccc(Br)cc3)c3ccccc23)cc1S(=O)(=O)N1CCN(C)CC1 | -16% | . | . | 1% | . | 11µM*
CCCOc1ccc(C2Nc3cccc4cccc(c34)N2)cc1 | 5% | -24%[46.1 µM] | ? | 14µM* | 0% | 0%[46.1 µM]
Cc1cc(NC(=O)CCC(=O)N(c2ccc(F)cc2)C2(C(=O)NC3CCCCC3)CCCC2)no1 | -29% | 11µM* | -22% | -4% | -8% | -23%
Cc1ccc(S(=O)(=O)N2CCN(Cc3nnc(-c4c(-c5ccccc5)noc4C)o3)CC2)cc1 | 40µM* | 4% | ? | -3% | 10% | 16%
COc1ccc2sc(-c3ccc(S(C)(=O)=O)cc3)c(-c3ccc(SC)cc3)c2c1 | -13% | . | ? | . | 7% | .
c1ccc(CCc2nnc3n2CCN(Cc2ccc4ccccc4n2)CC3)cc1 | 28% | . | . | . | . | .
O=C(O)c1ccccc1/C=N/NC(=O)c1cc(-c2ccco2)nc2ccccc12 | -6% | -1%[46.1 µM] | 36% | 3.2µM* | -8% | ?
O=C(/C=C/c1ccc(F)cc1)c1ccccc1Br | 22µM* | -28% | ? | -27% | ? | ?
Cc1ccc2[nH]c(=O)c(CN(Cc3ccco3)S(=O)(=O)c3c(C)ccc4nsnc34)cc2c1 | . | ? | 7.1µM*! | 28µM* | -10% | ?
Cc1ccc(OCCCCn2cnc3ccccc32)cc1 | -10% | -7%[46.1 µM] | ? | -1% | -18% | -1%[46.1 µM]
NC(=NCc1ccccc1)NC(=O)c1nc(Cl)c(N)nc1N | 0% | 10µM*! | -17% | . | -8%[18.4 µM] | 14%
O=C(CN1C(=O)/C(=C2\SC(=S)N(C3CCS(=O)(=O)C3)C2=O)c2ccccc21)Nc1ccc(F)cc1 (stereo unspecified) | 13µM* | 4%[46.1 µM] | 11% | -6% | -3% | 13%
Cc1ccc2nc3sc(C(=O)Nc4ccc(N5CCOCC5)cc4)c(N)c3cc2c1 | . | . | -24% | 3% | . | .
Cc1cc(C(=O)CS(=O)(=O)c2ccccc2)cc(C)c1O | 16% | 27%[46.1 µM] | -2% | 22µM* | -9% | 15%[46.1 µM]
NNC(=O)Cn1c2c(c3c1CCCC3)CCCC2 | . | 1%[46.1 µM] | . | . | . | .
O=C(NCCCn1ccnc1)c1nn2c(C(F)(F)F)cc(-c3ccc(Br)cc3)nc2c1Cl | 35µM* | ? | ? | -5% | -7% | -7%
CS(=O)(=O)Nc1cc(C(=O)N2CCNC(=O)C2)c2c(c1)ncn2CCc1ccccc1 | -2% | . | . | . | . | .
CCOC(=O)N/N=C1/C[C@@H](O)[C@@H](O)[C@@H]2[C@@H]3C(=O)N(Cc4ccc5c(c4)OCO5)C(=O)[C@H]3CC[C@@H]12 | . | -22%[14.2 µM] | . | . | . | .
